Screens deposited in PubChem by several laboratories.
Rows were chosen to be rich in hits. Some 3.2% of all compounds tested hit in one or more screens of this group.
CHT PAM: CHT positive allosteric modulators, primary screen, cell-based, membrane potential dye, choline EC20 | High affinity choline transporter 1 (Homo sapiens), Q9GZV3 | CHT-expressing cells; stronger effect = higher value; LV-AA mutant CHT in HEK293 cells | B-score at 10 µM | hit rate 0.49% among 310,000 | AID 488977, 2010;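 active means initial fluorescence not abnormally high and integrated response B-score, plate-corrected, over 3 SD above library mean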
PHOSPHO1 inh: PubChem AID 1565. Phosphoethanolamine/phosphocholine phosphatase (Homo sapiens), Q8TCT1. recombinant PHOSPHO1, absorbance phosphatase assay. inhibition, % at 13.3 µM. hit rate 1.1% among 290,000; in the data active means inhibition above about 60%
TMEM16A inh: TMEM16A chloride channel inhibitors, primary screen, cell-based, HTS; normalized B-score (activity score, 25-100; higher = stronger inhibition) at 10 µM; hit rate 1.2% among 310,000; HEK293 TMEM16A/YFP iodide influx fluorescence, ionomycin;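 active means ratio plate-corrected score three or more library SD toward inhibition, starting fluorescence score within five deviations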;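 further: score derived from kinetic fluorescence span divided by baseline fluorescence per well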
Target sequence (Q8BHY3 whole entry, looked up): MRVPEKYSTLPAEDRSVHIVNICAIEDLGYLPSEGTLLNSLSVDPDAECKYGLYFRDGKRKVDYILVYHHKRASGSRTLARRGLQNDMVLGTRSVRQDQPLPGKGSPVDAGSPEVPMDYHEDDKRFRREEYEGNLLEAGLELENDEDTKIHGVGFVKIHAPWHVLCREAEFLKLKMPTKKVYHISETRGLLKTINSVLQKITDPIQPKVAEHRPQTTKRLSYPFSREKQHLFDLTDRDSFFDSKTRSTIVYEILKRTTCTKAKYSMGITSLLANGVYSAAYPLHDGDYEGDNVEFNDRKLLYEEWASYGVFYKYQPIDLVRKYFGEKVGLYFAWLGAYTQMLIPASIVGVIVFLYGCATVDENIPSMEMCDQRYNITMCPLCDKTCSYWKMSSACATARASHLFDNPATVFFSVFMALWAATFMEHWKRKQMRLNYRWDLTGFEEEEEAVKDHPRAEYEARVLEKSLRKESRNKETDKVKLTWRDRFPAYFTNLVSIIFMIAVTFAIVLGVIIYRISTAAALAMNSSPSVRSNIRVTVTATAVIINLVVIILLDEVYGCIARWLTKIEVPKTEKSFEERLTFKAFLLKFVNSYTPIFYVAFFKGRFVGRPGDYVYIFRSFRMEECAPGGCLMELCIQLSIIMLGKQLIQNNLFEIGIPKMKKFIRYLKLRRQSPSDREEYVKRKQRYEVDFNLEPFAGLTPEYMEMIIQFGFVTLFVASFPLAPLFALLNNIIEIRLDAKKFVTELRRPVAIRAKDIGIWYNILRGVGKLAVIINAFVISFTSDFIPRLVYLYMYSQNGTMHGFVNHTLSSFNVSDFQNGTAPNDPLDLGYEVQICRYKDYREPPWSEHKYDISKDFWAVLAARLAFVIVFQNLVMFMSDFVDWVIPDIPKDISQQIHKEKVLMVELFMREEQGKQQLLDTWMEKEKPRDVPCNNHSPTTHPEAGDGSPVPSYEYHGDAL
CHT block: inhibitors of human choline transporter CHT; CHT-expressing cells, membrane potential dye, choline response; stronger effect = lower value; B-score at 10 µM; hit rate 0.86% among 310,000; High affinity choline transporter 1 (Homo sapiens), Q9GZV3;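 active means B-score over 3 SD under the library average, and starting fluorescence ratio not unusually high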;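 further: choline stimulus applied at its EC90 after an EC20 pre-addition; B-score computed on integrated fluorescence ratio after choline addition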
HDAC3 inhib: HDAC3 deacetylase inhibitors, primary screen, biochemical, fluorescence, cell-free homogeneous; Histone deacetylase 3 (Homo sapiens), O15379; recombinant HDAC3, fluorogenic peptide/trypsin coupled; inhibition, % at 8.3 µM; hit rate 0.15% among 320,000; AID 2718, 2010; in the data active means inhibition above about 26%, passing the limit was not always enough
TMEM16A act: TMEM16A chloride channel activators or potentiators, primary screen, cell-based, HTS; Anoctamin-1 (Mus musculus), Q8BHY3; HEK293 TMEM16A/YFP-H148Q/I152L, iodide quench fluorescence; stronger effect = lower value; B-score at 10 µM; hit rate 0.3% among 340,000;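 active means fluorescence-ratio B-score plate-corrected deviation score at least 3 library SD below zero, with starting fluorescence score within 5 deviations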;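 further: channel opened by trigger with iodide after compound preincubation; score built on the fluorescence ratio of max minus min over baseline; more negative score means more quench and so TMEM16A activation or potentiation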
CHT activ conf: CHT activators, confirmation, cell-based, membrane potential dye, duplicate; activation, % at 10 µM; CHT-expressing cells, membrane potential dye fluorescence (FDSS); % of choline EC20–EC90 response window; HEK293 expressing CHT LV-AA mutant; choline added at its EC20; hit rate 91% among 2,500; shares compounds with CHT PAM; AID 504833, 2011;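 active means primary screen active, with duplicate mean activation above negative control mean plus 3 SD, cut at about 11% in these data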
HEK293 MP dye: membrane potential response in parental HEK293 cells, counter-screen for CHT activator project, cell-based, membrane potential dye; shares compounds with CHT PAM; membrane potential dye fluorescence (FDSS); measured after EC20 choline addition; ratio readout change at 10 µM, hits read low; hit rate 62% among 2,500; AID 623908, 2012;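 active means duplicate-averaged ratio beyond 3 SD from buffer wells, up or down, though filed actives are nearly all decreases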
Hits are given with their value; i = inactive; nt = not tested or not shown.

SMILES	CHT PAM	PHOSPHO1 inh	TMEM16A inh	CHT block	HDAC3 inhib	TMEM16A act	CHT activ conf	HEK293 MP dye
CCOC(=O)Cn1c2c(c(=N)c3ccccc31)CCC2	i	i	i	i	i	i	65	-51
CCOC(=O)C1(CC)CC(CSc2nc3ccccc3[nH]2)OC1=O (centres undefined)	i	i	i	i	i	i	nt	nt
c1ccc(-n2nnnc2SCc2cccc(CSc3nnnn3-c3ccccc3)n2)cc1	i	i	i	i	i	i	nt	nt
CN(CC(=O)Nc1cc(S(=O)(=O)N2CCCC2)ccc1Cl)Cc1ccc2c(c1)OCO2	nt	nt	nt	nt	i	i	nt	nt
COc1ccc(CNC(=O)COC(=O)c2cncc(Br)c2)cc1	i	i	i	i	i	i	nt	nt
Cc1nnc2c(N3CCN(CCO)CC3)nc3ccccc3n12	i	i	i	i	i	i	52	-50
Cc1ccc(OCCC(=O)Nc2ccc(S(=O)(=O)N3CCCC3)cc2)cc1	nt	nt	nt	nt	nt	i	nt	nt
COc1ccccc1N(C)S(=O)(=O)c1ccc(C(=O)OCC(=O)NCC(F)(F)F)cc1	i	i	i	i	i	i	nt	nt
COC(=O)c1cc(OC)c(OC)cc1NC(=S)N1CCCCC1	i	i	i	i	i	i	nt	nt
Cc1nc2ccccc2c2oc(C(=O)NCCN3CCCCC3C)cc12 (centres undefined)	i	i	i	i	i	i	34.2	i
Cc1cc[n+]2cc(-c3cccc([N+](=O)[O-])c3)c(-c3cccc([N+](=O)[O-])c3)cc2c1	7	i	i	i	i	i	65.0	-84.5
CN(C)C(/C=C/Nc1cccc(Br)c1)=C(C#N)C#N	i	i	i	i	i	i	49	-42
CCNC(=O)CCSc1nnc(-c2ccco2)o1	i	i	i	i	i	i	nt	nt
CCOC(=O)C1=C(C)NC(=S)NC1c1ccc(-c2ccc(Cl)cc2)o1 (centres undefined)	i	i	i	i	i	i	nt	nt
O=[N+]([O-])c1ccc(-c2csc3[n+]2CCS3)cc1	8.89	80.2	i	i	i	i	74.3	-69.2
Cn1nnc2c[n+](CC(=O)c3ccc(Cl)cc3)cc(Br)c21	i	i	i	i	i	i	59.1	-88.5
Oc1ccccc1C1Nc2cccc3cccc(c23)N1	i	i	i	i	i	i	nt	nt
Cc1c(C(=O)NN2CCOCC2)cccc1[N+](=O)[O-]	i	nt	i	i	i	i	nt	nt
CCOC(=O)c1c(C)nc2ccccc2c1-c1ccccc1	i	i	i	i	i	i	15.9	i
CCOC(=O)Cn1c2c(c(=N)c3c1CCC3)CCC2	i	i	i	i	i	i	23	-48
CCOc1cc(CNCCSc2nnnn2C)cc(Br)c1OCc1ccccc1	6.96	i	i	i	i	i	14.6	i
Cc1cc(N2CCN(Cc3nc(-c4ccc(F)cc4)oc3C)CC2)cc(C)n1	6.85	i	i	i	i	i	42.7	-46.7
COc1ccc(C2NC(=S)NC3=C2N2CCC3CC2)cc1 (centres undefined)	i	i	i	i	i	i	nt	nt
CCC(C)[C@H](NC(=O)N1CCN(C)CC1)C(=O)OC (some centres undefined)	i	i	i	i	i	i	nt	nt
CCOC(=O)c1c(NC(=O)Cc2ccccc2)sc2c1CCN(CC)C2	i	i	i	i	i	i	34.1	-34.6
SMILES	CHT PAM	PHOSPHO1 inh	TMEM16A inh	CHT block	HDAC3 inhib	TMEM16A act	CHT activ conf	HEK293 MP dye
CC1(c2ccccc2)NC(=O)N(CC#N)C1=O (centres undefined)	i	i	i	i	i	i	nt	nt
C(=N\Nc1ccccn1)/c1cccnc1	i	i	i	i	i	i	59.0	-54.1
CC1=C(c2ccccc2)SC2=NCCN21	i	i	i	i	i	i	54.7	-55.9
CC(C)CC(=O)c1c[nH]c(C(=O)NCCc2ccccn2)c1	i	i	i	i	i	i	nt	nt
COc1ccc(NC(=O)CN(C)C(=O)c2ccccc2SCC(=O)N2CCCC2)cc1	i	nt	i	i	i	i	nt	nt
Cc1nnc(SCCn2c(N3CCN(C)CC3)nc3c2c(=O)n(C)c(=O)n3C)s1	7.7	i	i	i	i	i	46	-70
CCC(C)N1CCC2(CC1)N=c1c(c3c4c5c(C)c(O)c3c(O)c1=NC(=O)C(C)=CC=C[C@H](C)[C@H](O)[C@@H](C)[C@@H](O)[C@@H](C)[C@H](OC(C)=O)[C@H](C)[C@@H](OC)C=CO[C@@](C)(O5)C4=O)N2 (some centres undefined)	i	nt	i	i	i	i	22.0	-41.7
Cc1cc(NC(=O)CCCSc2nc(-c3ccco3)cc(C(F)(F)F)n2)n(-c2ccccc2)n1	i	i	i	i	i	i	15.4	i
Cc1cc(C(=O)Nc2ccc(N3CCCCC3)cc2)no1	i	i	i	i	i	i	nt	nt
Clc1ccc(-n2cccc2CN2CCc3c([nH]c4ccccc34)C2c2ccccn2)nc1 (centres undefined)	7.04	i	i	i	i	i	40.1	i
CCOC(=O)N1CCN(c2nc(-c3cccs3)nc3ccccc23)CC1	6.7	i	i	i	i	i	30	i
COc1ccc(-c2nnc(SC(C)C(=O)NCc3ccc4c(c3)OCO4)n2Cc2ccco2)cc1 (centres undefined)	16	i	i	i	i	i	62	i
CC(C)CCC[C@@H](C)[C@H]1CC[C@H]2[C@@H]3C(=O)C=C4C[C@@H](O)CC[C@]4(C)[C@H]3CC[C@]12C	i	nt	i	i	i	i	nt	nt
N=C(N)SCc1ccc(Cl)c2ccccc12	nt	nt	nt	nt	nt	i	nt	nt
C[C@@H]1O[C@@H](OC[C@H]2O[C@@H](Oc3cc(O)c4c(=O)cc(-c5ccc(O)c(O)c5)oc4c3)[C@H](O)[C@@H](O)[C@@H]2O)[C@H](O)[C@H](O)[C@H]1O	nt	nt	nt	nt	i	i	nt	nt
Cc1nnc2n(C)c(=O)c3c4c(sc3n12)COC(C)(C)C4	6.46	nt	i	i	i	i	74.2	-72.4
Oc1ccc(CCNc2c3ccccc3nc3ccccc23)cc1O	i	i	i	i	i	i	nt	nt
CCN(C(=O)c1cccc(S(=O)(=O)N(C)C)c1)C12CC3CC(CC(C3)C1)C2	9.72	i	i	i	i	i	14.1	i
O=Cc1cccc(OC(=O)Nc2ccccc2)c1	i	nt	i	i	nt	i	nt	nt
c1ccc(CN2CCN(CCCNc3ccc4nnc(-c5ccccc5)n4n3)CC2)cc1	7.84	i	i	i	i	i	54.1	-47.8
CCOC(=O)c1c[nH]c2c(Cl)ccc(Cl)c2c1=O	7.2	i	i	i	i	i	69	-64
